For 58 compounds, Tm shift relative to glycine control results are on record in PubChem BioAssay AID1259313 (Sanford-Burnham Center for Chemical Genomics, 2017).

The campaign covered roughly 340,000 compounds. About 8,500 (2.5%) were called active. Many of the other results were omitted from the sample, so actives are more common in it than they were. A number with no mark means an inactive call.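 Rule for the calls: active = melting temperature shift of at least 10% of the positive control shift, at one fixed dose; inactive = the rest.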

For this assay, the system named is Glutamate receptor ionotropic, NMDA 3A (GRIN3A) ligand-binding domain. The assay can be described thus: binders of NR3A ligand-binding domain, primary screen, biophysical, differential scanning fluorimetry, uHTS (AID 1259313). The settings on record: NR3A LBD differential scanning fluorimetry, at 25 µM, stronger effect = higher value, 0% = protein alone, 100% = glycine-bound protein. (Differential scanning fluorimetry follows unfolding on heating by fluorescence.)
For `N#Cc1c(N)sc2c1CCN(C(=O)OCc1ccccc1)C2`, the Tm shift relative to glycine control is -2.92%.
As for `CCc1cc(=O)oc2cc(C)cc(OCC(=O)N3CCC[C@@H]3C(=O)O)c12`, the Tm shift relative to glycine control was -2.37%.
For the compound `OCC[C@H]1C[C@H](O)[C@@H](O)[C@]2(CCc3ccccc3O2)O1`, the Tm shift relative to glycine control was 1.78%.
For `Cc1ccc(-n2cc3ccc([N+](=O)[O-])cc3n2)cc1`, the Tm shift relative to glycine control was 13.3% (active).
In the case of `CCCNC(=O)c1cnc(-c2ccccc2)nc1-c1ccccc1`, the Tm shift relative to glycine control was -1.35%.
On to `NC(=O)Cn1cc(/C=N\NS(=O)(=O)c2ccccc2)c2ccccc21`, for which the Tm shift relative to glycine control is -34.7%.
The figure for `Nc1nnc(SCC(=O)Nc2ccc3nc(SCC(=O)Nc4ccccc4)sc3c2)s1` is 29.3% (active); for `C[C@H](O)[C@@H]1C(=O)N2CCc3ccc(N4CCOCC4)cc3[C@@H]2C[C@@H]1N(C)C(=O)C(C)(C)C` it is -1.15%; for `O=C(NCCNc1ccc([N+](=O)[O-])cc1)c1cccc2c(Br)cccc12` it is 23.8% (active).
On to `O=C(CSc1ccc(-c2ccccn2)nn1)Nc1ccccc1`, for which the Tm shift relative to glycine control was -2.4%.
For `O=C(NN=Cc1ccccc1)c1ccccc1`, the Tm shift relative to glycine control is 3.44%.
Take `CC(C)CN(Cc1c(O)ccc2c(=O)c(-c3ccccc3)coc12)CC(C)C`: the Tm shift relative to glycine control was -7.19%.
The figure for `CC(NC(=O)C(=O)N/N=C/c1ccc(Cl)cc1)c1ccccc1` (stereo not drawn) is -8.19%.
Then `CCOCCCNC(=O)Cc1cc(=O)[nH]c(=O)[nH]1`, with -1.66%; and `CCC(=O)c1cn(CCOc2ccccc2OC)c2ccccc12`, with 2.85%; and `O=C(NCCc1c[nH]c2ccccc12)c1cc2ccccc2oc1=O`, with -6.92%.
The figure for `NC(=O)Nc1ccccc1C(=O)NCCc1ccccc1` is -3.04%; for `CCC(CC)NC(=O)/C=C/c1cccc([N+](=O)[O-])c1` it is -1.15%; for `CCc1ccc(Nc2n[n+](-c3ccccc3)c(-c3cccc(Cl)c3Cl)s2)cc1` it is 16% (active).
For `CCC(=O)N(C)C(c1ccccc1Cl)c1nnnn1-c1c(C)cccc1C` (stereo not drawn), the Tm shift relative to glycine control is 38.2% (active).
Then `C/C(=N\NS(=O)(=O)c1ccc(Cl)cc1)c1ccc(NC(=O)c2ccco2)cc1`, with -5.45%; and `CC(C)C(=O)NCc1cc(-c2ccc(Cl)cc2)no1`, with 0.32%; and `COc1ccc(CC(=O)N/N=C/c2cc([N+](=O)[O-])cc(Br)c2O)cc1`, with 7.97%.
With `Cc1ccc(Nc2c(O)nc[nH]c2=O)cc1C`, the Tm shift relative to glycine control is -3.98%.
The figure for `Cc1ccc(S(=O)(=O)NCCc2nnc3ccc(SCc4cccnc4)nn23)cc1` is -2.44%; for `COc1cc(OC)c(S(=O)(=O)Nc2ccccc2C(=O)O)cc1S(=O)(=O)Nc1ccccc1C(=O)O` it is 5.12%.
The figure for `CCCCN(C(=O)c1nn(C)c(=O)c2ccccc12)c1c(N)n(CCC)c(=O)[nH]c1=O` is 0.36%; for `Cc1c(NC(=O)c2c([N+](=O)[O-])cnn2C)c(=O)n(-c2ccccc2)n1C` it is -0.61%.
For the compound `CCCC(C(=O)n1nc(C)cc1C)C(NS(=O)(=O)c1ccc(C)cc1)c1ccccc1` (stereo not drawn), the Tm shift relative to glycine control was -0.23%.
As for `O=C(Nc1ccc(C(=O)O)cc1)/C(=C/c1ccc([N+](=O)[O-])cc1)NC(=O)c1ccccc1`, the Tm shift relative to glycine control was 0.77%.
`CC/C(=N/Nc1ccccc1)c1cnnc(SC)n1`: the Tm shift relative to glycine control is 1.52%.
As to `COc1ccc(C(=O)N2CCCCC2C(=O)Nc2ccc(-n3nc(C)cc3C)cc2)o1` (stereo not drawn), the Tm shift relative to glycine control was 6.75%.
For the compound `CCN1C(=O)[C@H]2[C@@H](c3ccc(-c4ccc(F)cc4)cc3)N[C@@](Cc3ccccc3)(C(=O)OC)[C@H]2C1=O`, the Tm shift relative to glycine control is 1.35%.
The figure for `N#CCCN(CCC#N)c1nnc(-c2ccccc2)s1` is 2.17%; for `O=C(NC(=S)Nc1cccc2c(O)cccc12)c1cccc(Br)c1` it is 23.1% (active); for `CSc1cccc(NC(=S)N(Cc2ccccc2)Cc2ccccn2)c1` it is -4.28%.
As for `O=C(c1ccc(F)cc1)c1c[nH]c(C(=O)NCc2cccnc2)c1`, the Tm shift relative to glycine control was -1.06%.
Then `Cc1cccc(NC(=O)CCn2c(=O)oc3ccccc32)c1`, with -0.8%.
Consider `Cc1ccc(CNC(=O)CCNS(=O)(=O)c2cccc3nonc23)cc1`, for which the Tm shift relative to glycine control is 17.3% (active).
Take `CCOC(=O)c1nnn(CC(=O)Nc2cccc(F)c2)c1C(=O)OCC`: the Tm shift relative to glycine control is -0.09%.
Take `Cc1ccc(-c2nn(-c3ccccc3)cc2C(=O)Nc2cccc(S(=O)(=O)N3CCOCC3)c2)cc1`: the Tm shift relative to glycine control is 10.7% (active).
Then `CCOc1ccccc1NC(=O)Cn1nnc(C(=O)NCc2cccs2)c1N`, with -0.84%; and `CCOc1ccc(C(=O)Nc2c3c(nn2-c2ccccc2)CS(=O)(=O)C3)cc1`, with -0.47%; and `Oc1ccc(N=Cc2sc3ccccc3c2Cl)cc1`, with 15.5% (active).
For `O=C(CNCCO)NC12CC3CC(CC(C3)C1)C2`, the Tm shift relative to glycine control was -0.61%.
The figure for `O=C(C[n+]1ccc2c(c1)nnn2-c1ccccc1)c1ccc(Cl)cc1` is -2.3%; for `COc1ccc(C(CNC(=O)c2cccc(S(=O)(=O)Nc3ccccc3Cl)c2)N2CCOCC2)cc1` (stereo not drawn) it is 15.6% (active).
Regarding `O=C(/C=C/c1ccco1)Nc1ccc(Oc2ccccc2)cc1`, the Tm shift relative to glycine control was 2.36%.
On to `COC(=O)CNC(c1ccccc1Cl)c1cc(Br)ccc1NC(=O)CCN1CCOCC1` (stereo not drawn), for which the Tm shift relative to glycine control was -6.58%.
Then `CCOC(=O)NN1C(=O)c2ccccc2NC1c1ccccc1O` (stereo not drawn), with 1.62%; and `COc1ccc2c(CC(=O)OCC(=O)NC(N)=O)coc2c1`, with -1.31%.
Then `O=C(CSc1nc2ccccc2c(=O)[nH]1)Nc1nc(-c2ccc(Br)cc2)cs1`, with 36.1% (active); and `Cc1cccc(C)c1OCC(=O)NC(Cc1c[nH]c2ccccc12)C(=O)O` (stereo not drawn), with 0.33%; and `COc1cc(OC)cc(C(=O)N[C@H](C(=O)Nc2nc3ccccc3[nH]2)C(C)C)c1`, with -1.04%.
On to `O=C(Cc1ccccc1)Nc1ccc(C(=O)Nc2ccccc2C(=O)O)cc1`, for which the Tm shift relative to glycine control is 0.78%.
The figure for `CCC(=O)N1CCN=C1SCc1ccc(F)cc1` is 1.29%; for `Cc1ccc(NC(=O)CN2CCC3(O)CCCCC3C2c2ccc3c(c2)OCO3)c(C)c1` (stereo not drawn) it is 1.39%; for `Cc1nn(C)cc1/C=C1\CCC/C(=C\c2cn(C)nc2C)C1=O` it is -1.19%.
